# Only some compounds are listed: those with a hit (about 2.4% of all), similar ones and a draw of the others.
# S2 tox: reduces viability in counter-screen for ATXN expression inhibitors | AID 651635 | S2 cells (HEK-293 line with an ATXN2-luciferase reporter) viability, CellTiter-Fluor protease fluorescence, 24 h | Potency, µM (titrated, usually from 56.7 µM), hits mostly cytotoxic | 400,000 compounds, 0.49% hits; also: nearly all actives have a fitted effect of over 40% in size
# ATXN2 expr inh: inhibitors of ATXN2 expression | Potency, µM (series often up to 57 µM), actives largely listed as inhibitors | HEK-293 ATXN2-luciferase reporter, luminescence, 24 h | 360,000 compounds, 0.72% hits | AID 1745845; also: nearly all actives have a fitted effect of over 55% in size
#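 qHTS (up to 57 uM final) was run with 24 h compound exposure of reporter cells at 37 °C. Each well was multiplexed: SteadyGlo luminescence measured ATXN2-luciferase expression after a fluorogenic Gly-Phe-AFC viability readout (25 uM final).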
# TGFb SMAD3 inh: blocks TGF-b signaling; HepG2 CAGA-GFP TGF-b/SMAD3 reporter, GFP fluorescence, 18 h; TGF-beta stimulated, 500 pg/mL final; Potency, µM (series often up to 46.1 µM), usual class: inhibitors; 410,000 compounds, 1.2% hits; also: nearly all actives have a fitted effect of over 65% in size
#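 Smad-responsive CAGA-GFP expression was quantified in HEPG2 cells exposed to compounds and 500 pg/mL final TGF-beta for 18 h at 37 degrees C; unstimulated wells defined full inhibition.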
# HepG2 tox: kills HepG2 cells in TGF-b inhibitor counter-screen | HepG2 CAGA-GFP viability, ATP luminescence, 18 h | Potency, µM (series often up to 46.1 µM), hits mostly cytotoxic | 410,000 compounds, 0.76% hits
#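 HepG2 CAGA-GFP cells (1000/well, DMEM with 1% FBS) received compound, then TGF-beta at 500 pg/mL final, and were incubated 18 hours at 37 degrees C. Viability was read by CellTiter-Glo luminescence. Media-only wells were set as complete cell-killing and DMSO as no toxicity.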
# Anesthetic bind: binds horse apoferritin like a general anesthetic; P02791; apoferritin/1-aminoanthracene competitive binding, fluorescence; Potency, µM (highest dose often 77.5 µM), most hits filed as inhibitors; 350,000 compounds, 0.074% hits; AID 485281; also: nearly all actives have a fitted effect of over 20% in size
# Target sequence (P02791 2-175 limits assumed): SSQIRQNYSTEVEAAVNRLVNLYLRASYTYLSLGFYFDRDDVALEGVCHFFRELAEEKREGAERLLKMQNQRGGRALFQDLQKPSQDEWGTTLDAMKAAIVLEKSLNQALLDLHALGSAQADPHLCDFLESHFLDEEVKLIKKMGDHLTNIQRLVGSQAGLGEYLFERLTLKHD
#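 Concentration-response curves derived by four-parameter Hill fitting of normalized fluorescence, where compounds displaced 1-AMA from 10 uM horse apoferritin following a brief 10 min room-temperature incubation; propofol titration acted as positive control.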
# Numbers stand for hits; i = inactive; ? = inconclusive; nt = no result given; ! = a repeat was not active; [ ] = dose if it differs, or a comment. Calls follow the shape of the dose curve; as a rule, active = well fitted curve in the direction sought with a large enough effect; inconclusive = small, poorly fitted or top-dose-only effect, or another doubt; inactive = no such curve, though single readings can be large; an effect the other way counts as inactive or inconclusive.
SMILES,S2 tox,ATXN2 expr inh,TGFb SMAD3 inh,HepG2 tox,Anesthetic bind
Oc1cc(-c2cccnc2)cc2cccnc12,?,?,?,i,nt
COc1ccc(C(=O)NCCn2cc(SCc3c(F)cccc3Cl)c3ccccc32)cc1,14µM,?,16µM,i,i
CC12CCC(C(=O)Nc3ccc(Br)cn3)(OC1=O)C2(C)C (stereo not drawn),i,i,i,4.47µM,i
CN(C(=O)CSc1nnc(-c2cccs2)o1)C1CCS(=O)(=O)C1 (stereo not drawn),i,i,i,i,i
CCOC(=O)C1=C[C@@H](C(C)(C)C)N(S(=O)(=O)c2ccc(C)cc2)[C@H]1c1ccccc1,i,i,?,i,nt
COc1ccc(OC)c(-c2csc(N(C)C(=O)c3ccco3)n2)c1,35µM,i,i,i,i
Cc1ccc(CNC(=O)COC(=O)c2nc(-c3ccccc3)oc2C)cc1,i,i,i,i,nt
CCOc1ccc(NC(=O)c2nc(S(=O)(=O)Cc3ccccc3F)ncc2Cl)cc1,nt,nt,3.2µM,6.3µM,?
Oc1ccc(/C=N/Nc2ccnc3cc(Cl)ccc23)cc1O,32µM,?,?,i,i
CCOC(=O)CC(NS(=O)(=O)c1ccc2[nH]c3c(c2c1)CCCC3)c1ccccc1Cl (stereo not drawn),nt,nt,20µM,i,i
COc1cc(CNc2ccc3[nH]c(=O)[nH]c3c2)cc(Cl)c1OCc1ccccc1F,?,i,i,i,i
O=C(/C=C/c1ccccc1)NNC(=O)c1cccc(Cl)c1,i,i,i,i,i
O=C(Nc1ccc(S(=O)(=O)N2CCCC2)cc1)c1ccc([N+](=O)[O-])o1,nt,?,?,13µM,nt
O=C(CN1C(=O)c2ccccc2S1(=O)=O)c1ccccc1,i,14µM,i,i,i
COc1ccc(NS(=O)(=O)c2ccc3[nH]c4c(c3c2)CCCCCC4)cc1,?,?,?,i,?
O=C(NC1CCCCC1)c1ccc(CSc2nc3cccnc3n2Cc2ccccc2)cc1,?,i,i,i,i
Cc1ccc(NNC(=O)C(O)(c2cccc(C(F)(F)F)c2)c2cccc(C(F)(F)F)c2)cc1,i,i,?,i,i
CCCCN(C)C(=O)CSc1c2c(nc3ccc(Cl)cc13)CCCC2,nt,nt,?,i,?
CCOC(=O)/C(C#N)=N/Nc1ccc(S(=O)(=O)N2CCc3ccccc32)cc1,i,i,11µM,i,i
Cc1ccc(-c2ccc(CN3C(CC(C)C)C(=O)N(Cc4cn(CCC5OCCCO5)nn4)CCS3(=O)=O)cc2)cc1 (stereo not drawn),nt,28µM,?,i,nt
CCc1ccc(-n2c(SCc3ccccc3F)nc3[nH]ncc3c2=O)cc1,20µM,?,?,i,?
CCN1C(=NCCc2ccccn2)N[C@@H](c2cccc(C(F)(F)F)c2)C(C(=O)OC)=C1C,i,i,i,i,i
CCN1CCCC1CNC(=O)c1cnn(-c2nccc(-c3ccco3)n2)c1C1CC1 (stereo not drawn),i,nt,nt,nt,nt
N#C/C(=C(/O)c1ccc(-c2cccc([N+](=O)[O-])c2)o1)c1nc2ccccc2s1,i,i,13µM,i,i
CC1CC(C)CN(S(=O)(=O)c2cccc(C(=O)N3CCN(c4ccc(F)cc4)CC3)c2)C1 (stereo not drawn),i,i,?,i,nt
SMILES,S2 tox,ATXN2 expr inh,TGFb SMAD3 inh,HepG2 tox,Anesthetic bind
O=C(Cn1nnc(-c2ccc(CN3CCOCC3)cc2)n1)Nc1nc(-c2ccccc2)cs1,i,i,13µM,i,?
O=C(NCCN1CCOCC1)c1ccc2ccccc2c1,i,i,i,i,i
CC[n+]1c(/C=C2\C=C(C)CC(C)(C)C2)sc2ccccc21,?,?,10µM,i,?
COCCNC(=O)C1(C)CCCN(C(=O)c2ccccc2)C1 (stereo not drawn),i,i,i,i,nt
Cc1ccc2[nH]cc(C(c3ccccc3)c3cccs3)c2c1 (stereo not drawn),?,?,13µM,16µM,i
Cc1cccc2sc(NC(=O)CCNS(=O)(=O)c3cccc4nonc34)nc12,i,i,?,20µM,?
O=C(N/N=C/c1cccnc1)c1cccc(Br)c1,i,i,i,i,i
COc1ccc(CCNC(=O)c2ccc3c(c2)OCCO3)cc1,?,i,i,i,i
CC(C)OCCCN1C(=O)c2[nH]nc(-c3ccccc3O)c2C1c1ccccc1F (stereo not drawn),nt,nt,10µM,i,i
CC(C)CC(=O)NC(Nc1ccc([N+](=O)[O-])cc1)C(Cl)(Cl)Cl (stereo not drawn),i,i,15.8µM,i,i
O=C(CCS(=O)(=O)c1nc(-c2ccc3c(c2)OCO3)cc(C(F)(F)F)n1)Nc1ccc(F)cc1F,nt,nt,18µM,i,i
CCc1ccc2nc(N3CCC(C(=O)O)CC3)sc2c1,i,14µM,i,i,i
Clc1ccc2c(ccc[n+]2CCC2CCCCC2)c1,nt,nt,i,i,nt
O=C(Nc1ccn(CCCN2CCN(c3ccccc3)CC2)c(=O)n1)OCc1ccccc1,?,i,i,i,nt
N/C(=N\OC(=O)c1ccc2ccccc2c1)c1ccccn1,i,11.2µM,i,i,i
CC1=C(C(=O)N(C(C)C)C(C)C)CC(CC(=O)NCc2cccs2)C(=O)N1Cc1ccc(C(C)(C)C)cc1 (stereo not drawn),?,?,?,15.8µM,nt
CCOC(=O)c1noc2ncn(CC(=O)Nc3ccc(C)c(F)c3)c(=O)c12,i,i,i,i,i
COc1ccc(CC(=O)Nc2ccc(OC(C)=O)cc2C(=O)O)cc1,i,nt,i,1.1µM,i
O=C(CN1C(=O)COc2ccc(S(=O)(=O)N3CCCCCC3)cc21)NCc1ccc(Cl)cc1,nt,nt,10µM,i,i
CCn1cc(C(=O)NCc2ccncc2)c(=O)c2cc(F)c(N3CCN(C(=O)c4ccco4)CC3)cc21,i,i,i,i,i
CSc1ccc(C(=O)C2CCCN(C(=O)c3ccc4c(c3)no[n+]4[O-])C2)cc1 (stereo not drawn),14.1µM,nt,?,i,i
CC(C)Cc1ccc(CN2CCCC(NC(=O)CCN3CCCCC3=O)C2)cc1 (stereo not drawn),i,i,i,i,i
O=C(Nc1ccc(O)c2c(=O)cc(-c3ccccc3Cl)oc12)c1cc(Cl)cc(Cl)c1,nt,nt,i,i,i

# Source: PubChem (National Center for Advancing Translational Sciences (NCATS))
